# What was measured:
# Settings in all cases: concentration: 1 μM, replicates: in singlicate; n = 1
# ACVR1 = tested on: ACVR1
# ACVR2A = tested on: ACVR2A
# ACVR2B = tested on: ACVR2B
# ACVRL1 = tested on: ACVRL1
# ADCK3 = tested on: T1, ADCK3
# T1 construct: gene CABC1
# ADCK4 = tested on: ADCK4
# AKT1 = tested on: AKT1
# AKT2 = tested on: AKT2
# AKT3 = tested on: AKT3
# ALK = tested on: ALK
# 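Also: KINOMEscan kinase panel screen.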
SMILES,%Inh (ACVR1),%Inh (ACVR2A),%Inh (ACVR2B),%Inh (ACVRL1),%Inh (ADCK3),%Inh (ADCK4),%Inh (AKT1),%Inh (AKT2),%Inh (AKT3),%Inh (ALK)
COC(=O)c1cccc(NC(=O)NC2CCN(c3ccnc(Nc4ccc(OC)cc4)n3)C2)c1 (stereo not shown) [GSK1379746],41%,0%,0%,0%,18%,52%,0%,11%,0%,20%
Cc1ccccc1Cn1ccn2c(=O)cc(N3CCOCC3)nc12 [GSK2269905],25%,0%,0%,0%,16%,17%,0%,16%,0%,28%
O=C(Nc1n[nH]c2nc(-c3ccco3)c(Br)cc12)C1CCN(Cc2ccccc2)C1.O=C(O)[C@H](O)[C@@H](O)C(=O)O (stereo not shown) [SB-742034],0%,21%,0%,28%,7%,0%,0%,3%,3%,5%
Cc1c(Cn2c(C)c(C)n3c(=O)cc(N4CCOCC4)nc23)cccc1C(F)(F)F [GSK2328680],0%,0%,0%,0%,2%,14%,0%,0%,0%,3%
O=C1NC(=O)C(c2ccc(Cl)cc2)=C1Nc1cccc(Cl)c1 [SB-317651],0%,0%,0%,16%,17%,0%,0%,5%,0%,0%
COc1ccc(Nc2nccc(N3CCC(NC(=O)C(C)c4ccc(Cl)cc4)CC3)n2)cc1 (stereo not shown) [GSK1379812],8%,0%,0%,0%,25%,18%,0%,0%,3%,18%
Nc1nccc(-c2c(-c3ccc(F)cc3)ncn2C2CCN(Cc3ccccc3)CC2)n1 [SB-219980],7%,0%,0%,9%,0%,55%,15%,0%,0%,16%
COc1ccc(Nc2nccc(-c3ccc(NC(=O)c4cc5cc(F)ccc5[nH]4)cc3)n2)cc1 [GSK1229496],0%,0%,0%,0%,5%,29%,0%,0%,0%,17%
COc1ccc(Nc2nccc(N3CCC(NC(=O)C(C)c4ccc(Cl)cc4)C3)n2)cc1 (stereo not shown) [GSK1379735],14%,0%,0%,0%,22%,17%,0%,9%,0%,25%
CC(C)c1ccc(O)cc1Nc1ccnc2ccc(C(F)(F)F)cc12 [GW482059],0%,43%,0%,19%,0%,2%,0%,0%,0%,15%
CNCc1ccc2nc(NC(=O)c3ccc(C(C)(C)C)cc3)cn2c1,2%,0%,0%,7%,0%,13%,5%,8%,17%,16%
Cl.Cl.Cl.N#Cc1ccc(CCNc2nccc(-c3cccc(CN4CCNCC4)c3)n2)cc1 [GSK2137462],11%,0%,0%,0%,23%,22%,0%,5%,5%,15%
Fc1ccc(-c2nn3cccc(F)c3c2-c2ccncc2)cc1 [GW475620],11%,0%,47%,22%,12%,9%,0%,14%,29%,16%
COc1ccc(CSc2nnc(-c3ccc4nccn4c3)o2)cc1C(F)(F)F,0%,7%,15%,21%,6%,6%,13%,4%,44%,29%
COc1ccc(CSc2nnc(-c3ccc4ncsc4c3)o2)cc1C(F)(F)F,0%,0%,0%,2%,0%,0%,8%,4%,0%,0%
Cn1cncc1C(=O)NC1CCN(c2ccnc(Nc3ccc(F)cc3)n2)C1 (stereo not shown) [GSK1379717],24%,24%,2%,0%,2%,26%,0%,0%,0%,0%
Cc1ccc(NC(=O)Nc2ccc(Cl)cc2)cc1-c1ccc(C(=O)Nc2ccncc2)cc1 [GSK1398472],15%,0%,0%,0%,22%,23%,0%,0%,0%,46%

SMILES,%Inh (ACVR1),%Inh (ACVR2A),%Inh (ACVR2B),%Inh (ACVRL1),%Inh (ADCK3),%Inh (ADCK4),%Inh (AKT1),%Inh (AKT2),%Inh (AKT3),%Inh (ALK)
CNc1nc(-c2ccc3c(N)n[nH]c3c2)cc(N2C[C@@H](C(=O)Nc3ccccc3)CC[C@H]2C)n1 [GSK2298859],0%,0%,12%,0%,22%,26%,0%,2%,0%,3%
O=C(Nc1n[nH]c2nc(-c3cccs3)c(Br)cc12)C1CC1 [SB-735297],27%,0%,0%,0%,0%,0%,0%,0%,0%,0%
CN1c2ccc(-c3ccc(C(N)=O)cc3)cc2-c2[nH]ncc2S1(=O)=O,0%,8%,16%,16%,0%,3%,3%,0%,0%,30%
Cc1cnc(N)c(/C=C/c2cncc(C(=O)NCCc3ccc(Cl)cc3Cl)c2)c1.Cl [GSK190937],0%,0%,0%,0%,25%,13%,0%,0%,0%,0%
COc1ccc(-c2coc3ccc(-c4nnc(C)o4)cc23)cc1,0%,5%,0%,27%,9%,0%,8%,0%,2%,0%
Cc1c(Cn2c3ccccc3n3c(=O)cc(N4CCOCC4)nc23)cccc1C(F)(F)F [GSK2306394],10%,6%,0%,9%,0%,0%,0%,19%,0%,2%
Cc1cccc2c(-c3ccncn3)c(-c3ccc(F)cc3)nn12 [GW515532],0%,19%,37%,21%,40%,40%,0%,8%,0%,23%
O=C(Nc1n[nH]c2nc(-c3cccs3)c(Br)cc12)C1CCCC1 [SB-743341],0%,0%,7%,9%,7%,0%,0%,40%,0%,1%
NS(=O)(=O)c1cccc(N/C=C2\C(=O)Nc3ccc(S(=O)(=O)Cc4c(Cl)cccc4Cl)cc32)c1 [GSK398099],0%,0%,0%,0%,1%,18%,0%,25%,0%,8%
CC[C@@H]1CO[C@H](C(=O)Nc2ccccc2)CN1c1cc(-c2ccc3c(N)n[nH]c3c2)nc(NC)n1 [GSK2376236],0%,0%,0%,0%,27%,12%,0%,15%,0%,0%
COc1ccc2cc(-c3nc(-c4ccccc4C(C)C)[nH]c3-c3ccncc3)ccc2c1 [SB-660566],17%,0%,0%,34%,5%,17%,0%,41%,0%,38%
COc1ccc(CSc2nnc(-c3ccc4c(c3)CCO4)o2)cc1,0%,0%,0%,0%,0%,0%,0%,0%,0%,0%
CCCCc1nn2ncccc2c1-c1ccnc(NC2CC2)n1 [GW684374],2%,0%,0%,0%,61%,38%,0%,0%,0%,17%
CCn1c(-c2c(N)noc2C)nc2cnccc21 [SB-737856],21%,0%,0%,0%,23%,24%,0%,18%,0%,35%
Cn1cnc2c(N)ncnc21 [SKF-97623],0%,0%,0%,0%,0%,17%,0%,0%,0%,28%
CS(=O)(=O)Cc1ccc(Nc2nccc(-c3c(-c4cccc(NC(=O)C5CCCCC5)c4)nn4ncccc34)n2)cc1 [GSK350559],18%,0%,0%,0%,24%,0%,23%,4%,0%,29%
COc1cccc(CNC(=O)NC2CCN(c3ccnc(Nc4ccc(F)cc4)n3)C2)c1 (stereo not shown) [GSK1379723],10%,0%,0%,0%,10%,35%,0%,12%,0%,43%

# Source: article PMC5540273 (PLoS ONE, 2017)
